Measurements from PubChem BioAssay.
Several values for one entry are separate records, joined by “and”; a condition that tells them apart may be missing. Equal values may be shown once. Inconclusive results are not listed. Activity calls are given as the source filed them. Unless noted, no stated cut-off is given here; in the data, active means inhibition above about 80%; inactive means the rest.

Assays:
[1] = reducers of polyQ inclusions in PC12 cells, cell-based, NGF-treated PC12, GFPQ80 (AID 1614); details: PC12 NGF-treated GFP-polyQ80 inclusion reduction;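 further: lower means fewer inclusions and 0 means no inclusions at all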
[2] = growth inhibition of DIPG glioma cells, dose response, cell-based, SU-DIPG-XVII, MIPE5.0, CellTiter-Glo, qHTS (AID 1347060; cut-off not given, nearly all actives have AC50 up to about 26 µM); details: SU-DIPG-XVII viability, CellTiter-Glo ATP luminescence
[3] = growth inhibition of DIPG glioma cells, dose response, cell-based, SU-DIPG-XIII, MIPE4.0, CellTiter-Glo, qHTS (AID 1347061; cut-off not given, nearly all actives have AC50 up to about 37 µM;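 further: cells exposed to compound for 48 hours before readout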); details: SU-DIPG-XIII viability, CellTiter-Glo ATP luminescence
[4] = viability loss in pontine glioma line – cell-based, SU-DIPG-XXV, MIPE5.0, CellTiter-Glo, qHTS, dose response (AID 1347065; cut-off not given, nearly all actives have AC50 up to about 26 µM;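 further: cells exposed to compound for 48 hours before ATP readout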); details: CellTiter-Glo ATP luminescence
[5] = SU-DIPG-VI glioma cell viability, MIPE4.0 library, CellTiter-Glo luminescence, qHTS (AID 1347066; cut-off not given, nearly all actives have AC50 up to about 30 µM;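 further: cells exposed to compound for 48 hours before readout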); details: CellTiter-Glo ATP luminescence
[6] = JHH-DIPG-1 glioma cell viability, MIPE5.0 library, CellTiter-Glo luminescence, qHTS (AID 1347067; cut-off not given, nearly all actives have AC50 up to about 26 µM;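 further: cells exposed to compound for 48 hours before readout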); details: JHH-DIPG-1 glioma viability, CellTiter-Glo ATP luminescence
[7] = SU-DIPG-XXV glioma cell viability, MIPE5.0 library, qHTS (AID 1347068; cut-off not given, nearly all actives have IC50 up to about 30 µM)
[8] = LFS_MB_P medulloblastoma growth inhibition, cell-based, chromothripsis tumors, cisplatin or BGB combos (AID 1671449); details: LFS_MB_P medulloblastoma cells;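 further: cells exposed for 96 hours; 0% = vehicle DMSO and 100% = killing by high DMSO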
[9] = HDN33 neuroblastoma growth inhibition, cell-based, chromothripsis tumors, cisplatin or BGB combos (AID 1671450); details: HDN33 neuroblastoma cells, stronger effect = higher value;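 further: cells exposed to compound for four days; 0% = vehicle DMSO and 100% = cell killing by high DMSO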
[10] = ICB984 medulloblastoma cell growth inhibition, synergistic combos for chromothripsis tumors, cisplatin or BGB combos (AID 1671451; call rule not given here;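 further: cells exposed for 96 hours before readout; 0% = vehicle DMSO and 100% = killing by high DMSO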); details: ICB984 medulloblastoma cells, drug combinations, stronger effect = higher value
[11] = HTB85 osteosarcoma cell growth inhibition, synergistic combos for chromothripsis tumors, BGB or cisplatin IC20 combos (AID 1671453); details: HTB85 osteosarcoma cells, drug combinations, stronger effect = higher value;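 further: cells exposed for 96 hours before readout; 0% = vehicle DMSO and 100% = high DMSO killing control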
F380Y/beta1 = test: modulators of BK channel variants, profiling panel, selectivity assay, cell-based, U2OS BacMam, thallium flux, beta subunits (AID 1259406;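 active means thallium flux through the channel raised or lowered by more than 3 SD from vehicle-only wells, actives on both sides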;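 further: initial slope of Thallos dye fluorescence rise after thallium is added; log ratio against the mean of 0.3% DMSO vehicle wells on the same plate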); details: at 30 µM
F380Y/beta4 = test: as above; details: at 30 µM
R275C/beta4 = test: as above; details: at 30 µM
R275C/Slo1WT/beta2 = test: as above; details: at 30 µM
[12] = growth inhibition of DIPG glioma cells, dose response, cell-based, JHH-DIPG-1, MIPE4.0, CellTiter-Glo, qHTS (AID 1347062; cut-off not given, nearly all actives have AC50 up to about 27 µM); details: JHH-DIPG-1 viability, CellTiter-Glo ATP luminescence
[13] = growth inhibition of DIPG glioma cells, dose response, cell-based, SU-DIPG-IV, MIPE4.0, CellTiter-Glo, qHTS (AID 1347063; cut-off not given, nearly all actives have AC50 up to about 30 µM;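 further: compound exposure lasted 48 hours before the viability readout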); details: SU-DIPG-IV viability, CellTiter-Glo ATP luminescence
[14] = growth inhibition of DIPG glioma cells, dose response, cell-based, SU-DIPG-XIII, MIPE5.0, CellTiter-Glo, qHTS (AID 1347064; cut-off not given, nearly all actives have AC50 up to about 23 µM); details: SU-DIPG-XIII viability, CellTiter-Glo ATP luminescence
[15] = system: Aerobactin synthetase IucA (Klebsiella pneumoniae); test: IucA aerobactin synthetase inhibitors, biochemical, Tocris library, absorbance (AID 1345561; call rule not given here;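 further: 100% = enzyme without compound and 0% = no enzyme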); details: purified IucA enzyme assay, absorbance (OD) read-out; stronger effect = lower value;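 tested at 8 µM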
[16] = target: ATP-dependent translocase ABCB1 (Homo sapiens) (UniProt P08183); test: MDR1 (ABCB1) efflux transporter inhibition, cell-based (AID 377; in the data active means fluorescence slope change above about 50%); details: MDR1-expressing cells, fluorescent substrate accumulation slope; stronger effect = higher value; concentration not given here
[17] = at 0.5 µM, stronger effect = higher value
[18] = measured here: combination with BGB IC20, at 0.005 µM
[19] = measured here: combination with BGB IC40, at 0.005 µM
[20] = measured here: combination with BGB IC40, at 0.05 µM
[21] = measured here: combination with cisplatin, at 0.5 µM, stronger effect = higher value
[22] = measured here: combination with cisplatin, at 5 µM, stronger effect = higher value
[23] = measured here: with BGB IC20 combination, at 0.5 µM
[24] = measured here: with cisplatin IC20 combination, at 0.5 µM
[25] = measured here: 5 uM single agent, at 5 µM
[26] = measured here: with BGB IC20, at 0.5 µM
[27] = measured here: with BGB IC20, at 5 µM
[28] = measured here: with cisplatin IC20, at 0.5 µM
[29] = measured here: with cisplatin IC20, at 5 µM

Sequence of ATP-dependent translocase ABCB1 (Homo sapiens) (P08183 whole entry, looked up): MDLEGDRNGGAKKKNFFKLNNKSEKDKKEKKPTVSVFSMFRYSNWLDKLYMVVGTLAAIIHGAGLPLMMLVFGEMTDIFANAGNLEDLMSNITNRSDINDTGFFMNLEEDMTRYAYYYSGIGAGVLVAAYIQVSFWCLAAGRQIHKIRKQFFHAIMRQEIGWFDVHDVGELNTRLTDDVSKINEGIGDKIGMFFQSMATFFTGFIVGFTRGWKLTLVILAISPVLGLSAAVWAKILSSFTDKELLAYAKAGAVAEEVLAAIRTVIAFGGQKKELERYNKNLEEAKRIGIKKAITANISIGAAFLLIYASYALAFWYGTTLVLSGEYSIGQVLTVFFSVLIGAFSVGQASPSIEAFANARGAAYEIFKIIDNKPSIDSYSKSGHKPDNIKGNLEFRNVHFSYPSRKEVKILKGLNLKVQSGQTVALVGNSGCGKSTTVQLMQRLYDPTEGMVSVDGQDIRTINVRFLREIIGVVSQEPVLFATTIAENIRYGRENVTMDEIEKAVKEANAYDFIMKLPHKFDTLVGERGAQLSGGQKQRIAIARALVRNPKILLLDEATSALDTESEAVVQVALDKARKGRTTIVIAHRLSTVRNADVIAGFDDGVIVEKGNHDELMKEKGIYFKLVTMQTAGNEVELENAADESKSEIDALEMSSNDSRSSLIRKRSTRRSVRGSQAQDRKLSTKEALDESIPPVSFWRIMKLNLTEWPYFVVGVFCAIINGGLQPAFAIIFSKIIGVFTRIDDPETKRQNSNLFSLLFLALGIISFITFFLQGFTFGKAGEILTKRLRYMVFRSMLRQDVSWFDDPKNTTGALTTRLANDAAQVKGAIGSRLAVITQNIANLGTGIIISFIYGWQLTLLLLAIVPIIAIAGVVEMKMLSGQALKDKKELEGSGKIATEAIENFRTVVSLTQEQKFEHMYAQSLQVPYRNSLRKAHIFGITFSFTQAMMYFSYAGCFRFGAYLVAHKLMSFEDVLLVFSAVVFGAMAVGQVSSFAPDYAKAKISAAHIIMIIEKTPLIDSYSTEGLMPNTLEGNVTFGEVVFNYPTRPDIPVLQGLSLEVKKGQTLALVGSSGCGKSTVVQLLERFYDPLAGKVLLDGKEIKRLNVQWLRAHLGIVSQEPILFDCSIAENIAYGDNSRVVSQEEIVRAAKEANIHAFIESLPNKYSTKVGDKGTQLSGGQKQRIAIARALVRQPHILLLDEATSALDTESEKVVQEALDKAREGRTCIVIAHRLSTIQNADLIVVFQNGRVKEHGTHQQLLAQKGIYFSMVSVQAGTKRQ

CCCC(CCC)C(=O)O
inclusion score [1]: 2 | outcome [2]: inactive | outcome [3]: inactive | outcome [4]: inactive | outcome [5]: inactive | outcome [6]: inactive | outcome [7]: inactive | inhibition [8, 17]: -13.2% (inactive) and -3.77% (inactive) | inhibition [8, 18]: -6.05% and -4.21% | inhibition [8, 19]: -31.2% and 0.129% | inhibition [8, 20]: -32.2% and 12.9% | inhibition [8, 21]: -39.1% and -9.89% | inhibition [8, 22]: -24.7% and -24.2% | inhibition ([9]; BGB combo, at 5 µM): -30.6% and 8.86% | inhibition ([9]; at 0.5 µM): -23.5% (inactive) and 13.8% (inactive) | inhibition ([9]; cisplatin combo, at 5 µM): -2.31% and 15.6% | inhibition [9, 23]: -33% and 14.7% | inhibition [9, 24]: 0.437% and 10.4% | inhibition ([9]; single agent, at 5 µM): -20.1% and 11% | inhibition ([10]; BGB IC20 combo, at 0.005 µM): -9.77% and 11.3% | inhibition ([10]; BGB IC40 combo, at 0.005 µM): -20.4% and -26.6% | inhibition ([10]; BGB IC40 combo, at 0.05 µM): -15.7% and -0.427% | inhibition ([10]; at 0.5 µM): -27.6% (inactive) and -12.8% (inactive) | inhibition ([10]; cisplatin combo, at 0.05 µM): -18.9% and -4.04% | inhibition ([10]; cisplatin combo, at 0.5 µM): -35.6% and -3.79% | inhibition ([10]; cisplatin combo, at 5 µM): -25.9% and 4.77% | inhibition [10, 25]: -29.5% and -2.64% | inhibition ([11]; at 0.5 µM): -8.02% (inactive) and 3.4% (inactive) | inhibition [11, 26]: -18.9% and -3.5% | inhibition [11, 27]: 53.9% and 3.4% | inhibition [11, 28]: -4.12% and 2.48% | inhibition [11, 29]: -47.8% and -2.5% | inhibition ([11]; single agent, at 5 µM): -17.1% and 13.4% | log fold change Tl+ flux (F380Y/beta1): -0.0195 (inactive) | log fold change Tl+ flux (F380Y/beta4): 0.0134 (inactive) | log fold change Tl+ flux (R275C/beta4): 0.0354 (inactive) | log fold change Tl+ flux (R275C/Slo1WT/beta2): -0.0422 (inactive)

Cc1ccc(-n2nc(C(C)(C)C)cc2NC(=O)Nc2ccc(OCCN3CCOCC3)c3ccccc23)cc1
outcome [2]: inactive | AC50 [3]: 13.2 µM (active) | outcome [12]: inactive | outcome [13]: inactive | outcome [14]: inactive | outcome [4]: inactive | outcome [5]: inactive | outcome [6]: inactive | outcome [7]: inactive

COC(=O)C1=C(C)NC(C)=C(C(=O)OC)C1c1ccccc1[N+](=O)[O-]
remaining activity [15]: 121% (inactive)

CCN(CC)CCOc1ccc(Cc2ccccc2)cc1
remaining activity [15]: 100% (inactive) | outcome [14]: inactive | outcome [5]: inactive | outcome [6]: inactive | outcome [7]: inactive

CCCC(=O)Nc1ccc(OCC(O)CNC(C)C)c(C(C)=O)c1 (stereo not drawn)
inclusion score [1]: 2 | log fold change Tl+ flux (F380Y/beta1): 0.00237 (inactive) | log fold change Tl+ flux (F380Y/beta4): -0.0162 (inactive) | log fold change Tl+ flux (R275C/beta4): 0.0245 (inactive) | log fold change Tl+ flux (R275C/Slo1WT/beta2): -0.0238 (inactive)

COc1ccccc1N1CCN(CCCCNC(=O)c2ccc(-c3ccc(C(C)=O)cc3)cc2)CC1
remaining activity [15]: 111% (inactive)

CCn1cc(C(=O)O)c(=O)c2ccc(C)nc21
fluorescence slope change [16]: 59.8% (active) | inclusion score [1]: 2 | outcome [3]: inactive | outcome [12]: inactive | outcome [5]: inactive | inhibition [8, 17]: -12.4% (inactive) and -25.4% (inactive) | inhibition [8, 18]: -22.2% and -24.5% | inhibition [8, 19]: 11.9% and -5.77% | inhibition [8, 20]: 1.93% and -7.94% | inhibition [8, 21]: -11.7% and -31.6% | inhibition [8, 22]: -6.26% and -18.6% | inhibition ([9]; BGB combo, at 5 µM): -4.41% and 16.2% | inhibition ([9]; at 0.5 µM): 3.94% (inactive) and 4.3% (inactive) | inhibition ([9]; cisplatin combo, at 5 µM): -15% and -2.27% | inhibition [9, 23]: -7.56% and 11.7% | inhibition [9, 24]: 7.18% and 9.4% | inhibition ([9]; single agent, at 5 µM): 11.6% and -22.5% | inhibition ([10]; BGB IC20 combo, at 0.005 µM): 7.03% and -21.5% | inhibition ([10]; BGB IC40 combo, at 0.005 µM): -26.9% and -29.6% | inhibition ([10]; BGB IC40 combo, at 0.05 µM): -0.123% and -9.89% | inhibition ([10]; at 0.5 µM): -22.6% (inactive) and -21.9% (inactive) | inhibition ([10]; cisplatin combo, at 0.05 µM): -0.123% and -9.89% | inhibition ([10]; cisplatin combo, at 0.5 µM): -52.2% and -39.7% | inhibition ([10]; cisplatin combo, at 5 µM): -11.7% and -29.5% | inhibition [10, 25]: -3.29% and -15.7% | inhibition ([11]; at 0.5 µM): -2.77% (inactive) and -11% (inactive) | inhibition [11, 26]: -12.2% and -35.2% | inhibition [11, 27]: -14.2% and -15.8% | inhibition [11, 28]: -1.63% and -0.143% | inhibition [11, 29]: 17.1% and -0.249% | inhibition ([11]; single agent, at 5 µM): 22.3% and -3.38% | log fold change Tl+ flux (F380Y/beta1): 0.00258 (inactive) | log fold change Tl+ flux (F380Y/beta4): 0.0252 (inactive) | log fold change Tl+ flux (R275C/beta4): 0.0726 (inactive) | log fold change Tl+ flux (R275C/Slo1WT/beta2): -0.00423 (inactive)
